Compound activity as filed in PubChem.
Rows were chosen to be rich in hits. Some 1.4% of all compounds tested hit in one or more screens of this group.
AID504770 = E. coli YBA685 growth inhibition, screen for V. cholerae RctB inhibitors | E. coli YBA685 rctB-dependent plasmid, OD600 growth, 3 h; active compounds read low | z-score (test concentration not listed) | hit rate 0.27% among 130,000 | AID 504770; in the data active means z-score below about -2, passing the limit was not always enough
Mtb MbtI inh = blocks the Mycobacterium tuberculosis siderophore enzyme MbtI. P9WFX0. inhibition, % (test concentration not listed). purified MbtI enzyme, fluorescence intensity read-out. AID 493033. hit rate 0.89% among 100,000; in the data active means inhibition mostly above about 56%, no sharp cut-off; inactive means mostly below about 77%
Target sequence (P9WFX0 whole entry, looked up): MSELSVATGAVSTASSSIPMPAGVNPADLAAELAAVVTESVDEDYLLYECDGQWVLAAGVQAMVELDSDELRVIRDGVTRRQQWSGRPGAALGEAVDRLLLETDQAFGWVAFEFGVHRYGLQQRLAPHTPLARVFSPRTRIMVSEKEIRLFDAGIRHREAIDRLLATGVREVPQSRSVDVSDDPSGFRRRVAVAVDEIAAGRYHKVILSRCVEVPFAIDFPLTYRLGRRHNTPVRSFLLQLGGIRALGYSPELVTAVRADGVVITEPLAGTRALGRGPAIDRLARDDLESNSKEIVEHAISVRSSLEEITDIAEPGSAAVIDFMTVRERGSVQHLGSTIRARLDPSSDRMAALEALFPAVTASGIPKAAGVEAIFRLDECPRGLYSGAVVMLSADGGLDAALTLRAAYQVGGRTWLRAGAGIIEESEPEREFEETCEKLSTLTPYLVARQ
Mtb MenB inh = blocks the Mycobacterium tuberculosis MenB enzyme; MenB enzyme assay, absorbance read-out; hit rate 0.43% among 100,000; inhibition, % (concentration not given with the values); in the data active means inhibition above about 21%, passing the limit was not always enough
PV pol inh = inhibitors of poliovirus RNA polymerase binding and polymerization | poliovirus polymerase elongation, fluorescence polarization; active compounds read low | hit rate 0.66% among 150,000 | % elongation, % (compound at 16.7 µg/mL); in the data active means % elongation below about 90%
* = called active by the depositor; · = no result given.

SMILES	AID504770	Mtb MbtI inh	Mtb MenB inh	PV pol inh
COC(=O)C1CCN1CC1CCCO1 (stereo not given)	-0.65	-5	-25	105
Cc1nnc2c(Nc3ccccc3I)nc3nonc3n12	-2.8*	-16	-21	107
COc1cccc(N2CCN(C(=O)Cn3ncc4c5ccccc5n(C)c4c3=O)CC2)c1	·	·	·	106
O=c1c(=S)[nH]ccn1-c1ccccc1	-0.6	93*	1	100
CN(C)CCCNCc1ccco1	-0.55	-2	-22	103
O=C1N=c2ccccc2=C1c1sc(=S)[nH]c1O	1	84*	-51	95
O=c1c2c(F)c(F)c(F)c(F)c2on2c3c(cc12)CCCC3	0.35	-12	-10	87*
CCN1CCCc2cc(O)ccc21	0.15	98*	·	·
O=c1c2ccccc2nnn1CSc1nncn1-c1ccccc1	-0.15	-15	6	106
CCN1CCOC(CC(=O)Nc2ccccc2C)C1=O (stereo not given)	0.8	75*	-6	105
CCCOc1ccc(C(=O)CCN(C)C)cc1	-0.85	59*	-57	97
Cc1cn(CCC#N)nc1C=Nc1ccc(O)cc1	1.1	101	-4	105
Cc1ccsc1C=Nc1ccc(OC(F)(F)F)cc1	-0.3	-10	·	102
CC(=O)c1ccc(NC(=O)CSc2nnc(NC(=O)NC3CCCCC3)s2)cc1	·	·	·	109
O=C(Oc1cc(Cl)cc(Cl)c1)c1ccno1	-2.5*	·	·	·
O=C(Nc1ccccc1)Nc1c2ccccc2nc(=O)n1Cc1ccccc1	-1.1	-9	-8	104
O=C(COc1ccc(Cl)cc1)NCCCN1CCN(c2ccccc2)CC1	1.2	4	-17	105
CSC(=S)N(c1ccccc1)c1ccccc1	0.45	-7	·	102
N/C(=N\O)c1cccc(/C(N)=N/O)n1	-0.75	·	47*	113
COc1ccc(-c2csc(-n3nc(C)cc3C)n2)cc1	-0.45	·	·	·
S=c1nccc(-c2ccccc2)[nH]1	0.1	99	-47	83*
CCOC(=O)c1cnn2c1nc(Sc1ccc(C)cc1)c1ccccc12	-0.85	66	3	106
CCOc1ccccc1N(CC)C(=O)C1CCCN(c2ncnc3c2nc2n3CCCCC2)C1 (stereo not given)	-0.9	-13	-23	101
O=S(=O)(CCc1ccccc1)c1ccccc1	1.1	-3	26*	100
CN=C1S/C(=C\c2ccc(Cl)cc2)C(=O)N1C	0.05	6	6	88*
SMILES	AID504770	Mtb MbtI inh	Mtb MenB inh	PV pol inh
Cc1ccc(C(c2c(O)[nH]c(=S)[nH]c2=O)N2CCC(C)CC2)cc1 (stereo not given)	-0.45	66*	-49	98
O=C(Nc1cccc(C2=NCCN2)c1)Nc1cccc(C2=NCCN2)c1	0.1	·	4	68*
CCOc1ccc(-n2c(SCC(=O)NC3CCCC3)nnc2-c2ccoc2C)cc1	-0.1	-4	36*	100
CCn1cc(C(=O)O)c(=O)c2cc(F)c(N3CCNCC3)nc21	-3.5*	-31	6	104
COC(=O)CN1C(=O)Cc2ccccc2C1=O	-0.2	·	·	·
O=C(Nc1cccnc1)c1cccc(C(F)(F)F)c1	-1.1	-13	-7	102
NCCN1CCCC1=O	1.6	-3	28*	105
COc1cccc(N=C2NNC(C)=C(C(=O)N(C)C)S2)c1	-0.75	59*	-7	83*
CCc1ccc2oc(=O)cc(CN(CC)CCO)c2c1	-0.6	8	-13	105
Cc1ccsc1C=Nc1ccc(O)cc1	2.2	96*	-28	100
O=C1C=C2C(=CCOC2O)O1 (stereo not given)	-5.2*	27	0	99
Cc1ccc(-c2csc(-n3sc4ccccc4c3=O)n2)cc1	0	87*	·	99
COC(=O)c1c(NC(=O)CCCOc2ccc(C)cc2)sc2c1C(C(=O)OC)CC2 (stereo not given)	·	·	·	71*
COC(=O)c1c(NC(=O)COc2ccc(Cl)cc2C)sc2c1CCCCC2	·	·	·	85*
CC(=O)OC1COC(NC(=S)Oc2ccccc2)C(OC(C)=O)C1OC(C)=O (stereo not given)	-1.6	·	9	109
Cc1nc(-c2c[nH]c3ccccc23)c(C)s1	-1.1	·	-15	73*
COc1cccc(OCC2COS(=O)O2)c1 (stereo not given)	-0.9	0	-43	85*
Nc1nonc1/C(=N/O)N1CCCC1	1.4	8	26	101
COc1ccc(CCN2C(=O)CC(=O)NC2=S)cc1OC	-0.35	27	-121	100
O=S(=O)(Cc1ccccc1)c1nnnn1-c1ccccc1	0.5	-6	·	·
O=C1c2ccccc2CCC1Sc1nnc(-c2ccncc2)o1 (stereo not given)	-1.1	32	-17	99
CC(=O)Nc1ccc(OCC(O)Cn2ccnc2)cc1 (stereo not given)	2.4	0	31*	103
COc1ccc(CCN2CC(=O)N3CCCC(C4=CC(=O)C=CC4=O)=C3C2=O)cc1OC	-0.4	99*	-13	95
O=c1oc2c3ccccc3oc(=O)c2c2ccccc12	0.25	22	-3	99
CC(C)(C)c1cs/c(=N/c2ccccn2)n1-c1ccc(Cl)cc1	0.35	-11	-6	102
SMILES	AID504770	Mtb MbtI inh	Mtb MenB inh	PV pol inh
CCC(=O)NC(c1c(C)[nH]n(-c2ccccc2)c1=O)(C(F)(F)F)C(F)(F)F	-3.2*	·	0	107
Oc1ccccc1/C=N/c1ncc(C(F)(F)F)cc1Cl	-0.55	·	-14	108
Nn1c(SCCCC(=O)c2ccc(F)cc2)nnc1-c1cccnc1	1.7	-12	18	102
Cc1cc(N2CCN(c3ncccn3)CC2)nc2ccc(NC(=O)c3cccc(F)c3)cc12	-0.25	-9	-58	102
Cc1[nH]n(-c2nc3ccccc3s2)c(=O)c1C1OC(=O)c2ccccc21 (stereo not given)	0.4	95*	-35	93
NC(=O)c1sc(=S)n(-c2ccccc2)c1N	0.15	·	-17	91
CC(=O)OCCNc1nc(-c2ccccc2)nc2ccccc12	-0.65	·	·	·
O=C1/C(=C/c2ccccc2O)N=C2CCCCCN12	-0.45	-11	-115	104
CCN(CC)C(=O)COc1cccc2ccccc12	-0.25	10	-18	99
N#CC(C#N)=C1c2cc(S(=O)(=O)N3CCCCC3)ccc2-c2ccc(S(=O)(=O)N3CCCCC3)cc21	-0.6	-8	-15	103
COCCN(Cc1cc2ccc(C)cc2[nH]c1=O)C(=O)c1ccccc1	0.45	91	-17	103
CCCCN(C)C(=O)C1CCN(Cc2ccc(OCC)cc2)CC1	-0.15	·	3	45*
CCC(C)(C)c1nnc(N)s1	-0.15	99*	5	96
Cc1cc(O)c(C=O)c2c1C(=O)Oc1c(C)c(O)c3c(c1O2)C(O)OC3=O (stereo not given)	0.25	-33	7	66*
O=C1C=CC(=O)N1c1ccc(S(=O)(=O)Nc2ccc(C(F)(F)F)cc2)cc1	0.7	98*	-1	105
